Results published in the supplement of paper PMC13380429.

Legend:
[1] = tested on: Vero E6 infected with SARS-CoV-2; assay: morphology score (similarity to uninfected cells); higher = more like uninfected cells; conditions: 24 h
[2] = tested on: Vero E6 infected with SARS-CoV-2; assay: SARS-CoV-2 infection rate relative to infected DMSO; higher = more infection, active = 60 or less; conditions: 24 h

Structure (SMILES)	morphology score [1]	SARS-CoV-2 infection rate [2]
[NH-]c1c[n+](N2CCOCC2)no1 [linsidomine] (10 µM)	-0.0679	117% (inactive)
Cc1ccc(O)c(N=Nc2ccccc2)n1 (10 µM)	0.26	81% (inactive)
CC[N+](CC)(CC)CCOc1cccc(OCC[N+](CC)(CC)CC)c1OCC[N+](CC)(CC)CC [gallamine-triethiodide] (10 µM)	-0.128	112% (inactive)
C[C@]12CC[C@H](O)CC1=CC[C@@H]1[C@@H]2CC[C@]2(C)C(c3cccnc3)=CC[C@@H]12 [Abiraterone (CB-7598)] (10 µM)	-0.0295	115% (inactive)
O=C1[O][SbH]23[O]C(=O)C([O]2)C2[O][SbH]4([O]C(=O)C([O]4)C1[O]3)[O]C2=O [antimonyl] (10 µM)	0.138	99.5% (inactive)
CC1Sc2c(C(=O)O)c(=O)c3cc(F)c(N4CCNCC4)cc3n21 (centres undefined) [ulifloxacin] (10 µM)	-0.0402	106% (inactive)
CCCCCCCCCCCCCCCC(=O)OC[C@H](COP(=O)([O-])OCC[N+](C)(C)C)OC(=O)CCCCCCCCCCCCCCC [colfosceril-palmitate] (10 µM)	0.152	103% (inactive)
NC(=O)c1ncn([C@@H]2O[C@H](CO)[C@@H](O)[C@H]2O)n1 [ribavirin] (10 µM)	0.0157	97.5% (inactive)
CNC(=O)c1ccccc1Nc1nc(Nc2ccc(N3CCOCC3)cc2OC)ncc1Cl (10 µM)	-0.217	97.5% (inactive)
C[C@]12Cc3c[nH]nc3C[C@@H]1CC[C@@H]1[C@@H]2CC[C@@]2(C)[C@H]1CC[C@]2(C)O [stanozolol] (10 µM)	-0.305	110% (inactive)
Nc1ccc(S(=O)(=O)Nc2ccccn2)cc1 [sulfapyridine] (10 µM)	0.0798	102% (inactive)
C[N+](C)(C)[C@@H](Cc1c[nH]c(=S)[nH]1)C(=O)O [L-ergothioneine] (10 µM)	0.0598	99% (inactive)
CCS(=O)(=O)N1CCC[C@@H]2CN3CCc4cc(OC)ccc4[C@@H]3C[C@@H]21 (10 µM)	0.0669	102% (inactive)
CC(C)(C)NC(=O)[C@@H](c1cccnc1)N(C(=O)c1ccco1)c1ccc(C(C)(C)C)cc1 (10 µM)	0.333	83% (inactive)
COc1ccc(CC(=O)NC(/N=C(\NC#N)Nc2cccc3ncccc23)C(C)(C)C)cc1OC (centres undefined) (10 µM)	0.297	97% (inactive)
Cc1nc2ccc(Oc3ccc(F)cc3)cc2c(=O)n1C[C@H]1CCCN(C(C)C)C1 (10 µM)	0.295	76% (inactive)
COc1ccc2cc3[n+](cc2c1OC)CCc1cc2c(cc1-3)OCO2 [berberine] (10 µM)	0.0605	98% (inactive)
O=C(NCCCCCCNC(=O)ON=C1CCCCC1)ON=C1CCCCC1 (10 µM)	0.11	104% (inactive)
CCCCCCCC/C=C\CCCCCCCC(=O)NCc1ccc(O)c(OC)c1 [olvanil] (10 µM)	0.22	96% (inactive)

Structure (SMILES)	morphology score [1]	SARS-CoV-2 infection rate [2]
OCC(CO)N[C@H]1C[C@](O)(CO)[C@@H](O)[C@H](O)[C@H]1O [voglibose] (10 µM)	-0.105	106% (inactive)
O=P1(NCCCl)OCCCN1CCCl (centres undefined) [ifosfamide] (10 µM)	0.188	97.5% (inactive)
Oc1cccc(Nc2ncc(F)c(Nc3cccc(O)c3)n2)c1 (0.833333 µM)	0.183	100% (inactive)
CCOC(=O)[C@@H](C)Oc1ccc(Oc2nc3ccc(Cl)cc3o2)cc1 [fenoxaprop-p-ethyl] (10 µM)	-0.0825	106% (inactive)
CSc1nc(NC2CCCC2)c([N+](=O)[O-])c(NC2CCCC2)n1 (10 µM)	0.349	88% (inactive)
c1cc(OCCN2CCCCC2)cc(-c2n[nH]c3ccc(-c4nnc[nH]4)cc23)c1 (10 µM)	0.363	94.5% (inactive)
C/C(=C\c1csc(C)n1)[C@@H]1C[C@@H]2O[C@]2(C)CCC[C@H](C)[C@H](O)[C@@H](C)C(=O)C(C)(C)[C@@H](O)CC(=O)O1 [epothilone-B] (0.833333 µM)	0.00236	115% (inactive)
O=C(C[S+]([O-])Cc1ccco1)NC/C=C\COc1cc(CN2CCCCC2)ccn1 (centres undefined) [lafutidine] (10 µM)	0.0534	94% (inactive)
CCCC[N+]1(C)[C@@H]2C[C@@H](OC(=O)[C@H](CO)c3ccccc3)C[C@H]1[C@@H]1O[C@@H]12 (some centres undefined) [butylscopolamine-bromide] (10 µM)	0.191	102% (inactive)
O[C@@H]1[C@H](O)[C@@H](CCl)O[C@H]1n1cnc2c(NC3CC4CCC3C4)ncnc21 (mixture of isomers) [5'-chloro-5'-deoxy-ENBA-(+/-)] (10 µM)	0.0934	104% (inactive)
NCCCC[C@H](NC(=O)[C@@H]1CCCN1C(=O)[C@@H]1CSSC[C@H](N)C(=O)N[C@@H](Cc2ccc(O)cc2)C(=O)N[C@@H](Cc2ccccc2)C(=O)N[C@@H](CCC(N)=O)C(=O)N[C@@H](CC(N)=O)C(=O)N1)C(=O)NCC(N)=O [lypressin] (10 µM)	0.164	91% (inactive)
Cc1c(C(N)=O)cc([N+](=O)[O-])cc1[N+](=O)[O-] [dinitolmide] (10 µM)	-0.0186	106% (inactive)
CC(C)(O)C(Cl)(Cl)Cl [chlorobutanol] (10 µM)	0.123	106% (inactive)
CC(=O)SCCC(=O)N1[C@H](C)CCC[C@@H]1C(=O)O [methiopril] (10 µM)	0.0927	102% (inactive)
Cc1ccc(/N=C/N(C)/C=N/c2ccc(C)cc2C)c(C)c1 [amitraz] (10 µM)	0.147	106% (inactive)
CN[C@@H](C)C(=O)N[C@H](C(=O)N1CCC[C@H]1C(=O)Nc1sc(-c2ncco2)nc1-c1ccccc1)C1CCCCC1 (10 µM)	0.185	102% (inactive)
Cc1cnc(Nc2ccc(OCCN3CCCC3)cc2)nc1Nc1cccc(S(=O)(=O)NC(C)(C)C)c1 [fedratinib] (0.833333 µM)	-0.054	99.5% (inactive)
CCC(=O)O[C@H](CC(=O)O)C[N+](C)(C)C [levocarnitine-propionate] (10 µM)	-0.0873	104% (inactive)
COc1cc2c(cc1C(F)(F)F)N(C(=O)Nc1cc(F)cc(-c3cccnc3)c1)CC2 (10 µM)	-0.0154	106% (inactive)

Structure (SMILES)	morphology score [1]	SARS-CoV-2 infection rate [2]
COc1ccc(CCN(C)CCCN2CCc3cc(OC)c(OC)cc3CC2=O)cc1OC [zatebradine] (10 µM)	-0.00282	112% (inactive)
COc1cc(N2CCC(N3CCN(C)CC3)CC2)ccc1Nc1ncc(Cl)c(Nc2ccccc2P(C)(C)=O)n1 [brigatinib] (0.833333 µM)	-0.178	105% (inactive)
CNC(=O)c1ccc(-c2cnc3ncc(Cc4ccc5ncccc5c4)n3n2)cc1F (10 µM)	0.0374	98% (inactive)
COc1ccc2c(c1)c(CC(=O)O)c(C)n2C(=O)c1ccc(Cl)cc1 [indomethacin] (10 µM)	0.0755	104% (inactive)
CCCCCCc1ccc(O)cc1O [hexylresorcinol] (10 µM)	0.199	88% (inactive)
COC(=O)C1=C(C)NC(C)=C(C(=O)OCCN2CCN(C(c3ccccc3)c3ccccc3)CC2)C1c1cccc([N+](=O)[O-])c1 (centres undefined) [manidipine] (10 µM)	0.247	91% (inactive)
O=C(Nc1ccccc1)c1ccccc1O [salicylanilide] (10 µM)	-0.148	110% (inactive)
CN1C(=O)N(c2ccc(C#N)c(C(F)(F)F)c2)C(=O)[C@]1(CO)c1ccccc1 [GLPG0492-R-enantiomer] (10 µM)	-0.00354	104% (inactive)
CC(=O)c1ccc2c(c1)N(CCCN1CCN(CCO)CC1)c1ccccc1S2 [acetophenazine] (10 µM)	0.201	96.5% (inactive)
COc1cc2c(NC3CCN(C)CC3)nc(N3CCCN(C)CC3)nc2cc1OCCCN(C)C (10 µM)	0.124	116% (inactive)
OCC(Br)(Br)Br [tribromoethanol] (10 µM)	-0.0304	118% (inactive)
Cc1nnc(C[C@@H]2C=C(c3ccc(Cl)cc3)c3ccccc3-n3c(C)nnc32)o1 (0.833333 µM)	-0.106	108% (inactive)
CCN(CC)CCO[C@H]1CC[C@@]2(C)C(=CC[C@@H]3[C@@H]2CC[C@]2(C)C(=O)CC[C@@H]32)C1 (0.833333 µM)	0.234	84% (inactive)
Oc1cc(O)c2c(c1)O[C@H](c1ccc(O)c(O)c1)[C@H](O)[C@H]2c1c(O)cc(O)c2c1O[C@H](c1ccc(O)c(O)c1)[C@H](O)C2 [procyanidin-B-2] (10 µM)	0.114	106% (inactive)
CNCc1ccc(-c2cc(-c3nc(-c4ccc(S(=O)(=O)C(C)C)cc4)cnc3N)on2)cc1 (0.833333 µM)	0.565	52% (active)
COc1ccccc1N1CCN(CCCNc2cc(=O)n(C)c(=O)n2C)CC1 [urapidil] (10 µM)	0.088	101% (inactive)
Cc1cc2c(cc1CC(=O)c1sccc1S(=O)(=O)Nc1onc(C)c1Cl)OCO2 [sitaxentan] (10 µM)	0.015	101% (inactive)
COc1cc(/C=C2\CCC/C(=C\c3ccc(O)c(OC)c3)C2=O)ccc1O [cyclovalone] (10 µM)	0.0684	93% (inactive)
C=C(C)[C@@H]1[C@H]2OC(=O)[C@@H]1[C@]1(O)C[C@H]3O[C@]34C(=O)O[C@H]2[C@]14C [picrotoxinin] (10 µM)	0.0677	116% (inactive)
